The source of these data is PubChem BioAssay AID488969 (Vanderbilt High Throughput Screening Facility, 2010).

Over roughly 110,000 compounds, “z-score” has its median near -0.1; the highest 2% begin near 2. The full list was thinned out, with the highest values kept by preference. Calls of active or inactive are those of the source.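 How the source made its calls: active means z-score in the third read window above 3 or below -3; inactive means the rest.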

Chain of Metabotropic glutamate receptor 8 (Rattus norvegicus) (P70579 whole entry, looked up): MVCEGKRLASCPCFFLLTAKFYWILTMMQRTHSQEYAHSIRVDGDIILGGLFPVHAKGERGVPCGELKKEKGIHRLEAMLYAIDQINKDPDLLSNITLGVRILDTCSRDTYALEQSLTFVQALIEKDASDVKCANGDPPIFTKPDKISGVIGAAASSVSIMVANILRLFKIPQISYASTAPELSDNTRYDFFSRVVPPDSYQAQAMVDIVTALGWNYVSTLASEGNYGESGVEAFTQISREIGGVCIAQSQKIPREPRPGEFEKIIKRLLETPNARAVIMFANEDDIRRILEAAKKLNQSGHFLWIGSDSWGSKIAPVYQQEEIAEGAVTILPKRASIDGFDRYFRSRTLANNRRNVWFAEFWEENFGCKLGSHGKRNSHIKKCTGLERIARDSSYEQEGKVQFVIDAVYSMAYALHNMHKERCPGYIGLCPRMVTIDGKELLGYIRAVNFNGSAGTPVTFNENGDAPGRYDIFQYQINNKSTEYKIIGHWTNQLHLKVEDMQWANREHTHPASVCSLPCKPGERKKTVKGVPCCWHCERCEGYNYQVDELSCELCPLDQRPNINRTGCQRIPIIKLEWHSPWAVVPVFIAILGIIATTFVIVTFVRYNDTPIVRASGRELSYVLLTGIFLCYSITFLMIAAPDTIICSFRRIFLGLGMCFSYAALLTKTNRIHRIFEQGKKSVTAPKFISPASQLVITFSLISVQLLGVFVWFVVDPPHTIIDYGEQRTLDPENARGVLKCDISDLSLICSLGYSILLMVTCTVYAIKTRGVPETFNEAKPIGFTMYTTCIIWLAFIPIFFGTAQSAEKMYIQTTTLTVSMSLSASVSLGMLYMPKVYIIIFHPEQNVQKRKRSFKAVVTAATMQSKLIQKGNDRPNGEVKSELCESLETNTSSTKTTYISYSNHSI

The assay concerns the target Metabotropic glutamate receptor 8 (Rattus norvegicus) (UniProt P70579). Description: rat mGluR8 modulators via GIRK flux, primary screen, cell-based, thallium flux, HTS (AID 488969). As to conditions: HEK293 rat mGluR8, GIRK (G protein-gated inwardly rectifying potassium channel) thallium flux, FluoZin2; at 10 µM; stronger effect = higher value; submaximal glutamate (EC20) added with thallium.
`CCC(NC(=O)Cn1cnc2c(=O)n(C)c(=O)n(C)c21)c1ccccc1` (stereo unspecified) registered a z-score of 0.0869.
Molecule `Cc1cc(C(=O)CSc2n[nH]c(N)n2)c(C)n1-c1ccc(F)cc1` yielded a z-score of -0.628.
The result for `O=[N+]([O-])c1ccc(Cl)c(S(=O)(=O)N2CCCCCC2)c1` reads -0.0418; that for `N#CNC(=Nc1cccc(F)c1)SCc1cccc(F)c1`, -0.141.
The result for `O=C(CSc1nnnn1-c1cccc2c1CCCC2)N1CCCC1` reads 0.0215.
The result for `O=[N+]([O-])c1ccc(O)c(/C=N/n2cnc3ccccc32)c1` reads -0.812; that for `COC(=O)c1sccc1NC(=O)CSc1ccccc1NS(=O)(=O)c1ccc(Br)cc1`, 2.31; that for `S=C(Nc1ccc(Cl)cc1)c1nc2ccccc2s1`, 0.236.
In the case of `Cc1ccc(Nc2nc(N)c([N+](=O)[O-])c(NCc3ccco3)n2)cc1`, the z-score is -0.288.
The result for `Cc1ccc(-n2c(SCC(=O)N3CC(=O)Nc4ccccc43)nc3ccccc3c2=O)cc1C` reads -0.183; that for `CCn1c(-c2cc(C3CC3)nc3ccccc23)n[nH]c1=S`, -0.258.
In the case of `CC(OC(=O)c1nsc(Cl)c1Cl)C(=O)NC(C)(C)C` (stereo unspecified), the z-score was 0.181.
The result for `COc1ccccc1C(=O)Nn1cnc2ccccc2c1=O` reads 0.366.
Turning to `COc1ccc(CNC(=S)Nc2cccc(C)c2C)cc1`, the z-score was -0.341.
For the molecule `COc1ccc(C)cc1NC(=O)Nc1ccccc1`, the z-score is 11.5 (active).
`O=c1c2c(nc3cc(-c4cccc(Cl)c4)[nH]n13)CCC2` yielded a z-score of 0.391.
The result for `CCOC(=O)c1nc2cc3n(c(CC(C)C)c-2c1C)CC(C)=C3C` reads 0.604; that for `Cc1ccc2ncccc2c1[N+](=O)[O-]`, -0.242.
`Clc1ccc(OCc2cc(-c3ccccc3)no2)c(Cl)c1` yielded a z-score of -0.0969.
In turn, `CCNc1nc(NCC)n2c(SC(C(=O)Nc3cc(C)ccc3OC)c3ccccc3)nnc2n1` (stereo unspecified) returned a z-score of -0.463.
The result for `Cc1cccc(N(C(=O)c2csnn2)C(C(=O)NC(C)(C)C)c2ccncc2)c1` (stereo unspecified) reads -0.134.
Regarding `COCC(=O)Nc1sc2c(c1C(=O)OC)CCC(C)C2` (stereo unspecified), the z-score was determined as -0.444.
The result for `CC(C)c1onc(C(=O)N2CCCCC2C)c1[N+](=O)[O-]` (stereo unspecified) reads -0.0403; that for `Cc1nc(NCCc2ccc(F)cc2)c(C#N)c(C)c1[N+](=O)[O-]`, -0.205.
In the case of `CCCCn1nc(-c2ccccc2)c2nc3ccccc3nc21`, the z-score was -0.013.
The result for `CCOC(=O)CSc1nnc(CNc2cccc(Cl)c2)n1-c1ccccc1` reads 2.85.
For the molecule `CC(C)OC(=O)c1c2nc3ccccc3nc2n2c1[nH]c(=O)c1ccccc12`, the z-score is 16.9 (active).
`Oc1ccc(-c2n[nH]c(=S)n2Cc2ccco2)cc1` displayed a z-score of -0.11.
As for `Cc1nn(Cc2ccc(Br)cc2)c(C)c1NC(=O)c1nn(C)cc1Cl`, the z-score was -0.296.
As for `Fc1ccccc1/C=N/NC(=S)Nc1ccc(Cl)cc1Cl`, the z-score was 3.47 (active).
`S=C(NCc1ccccc1)NCc1ccccc1` came in with a z-score of 0.346.
In turn, `CCCOc1ccc(N2C(=O)CC(N3CCN(c4ccccc4OC)CC3)C2=O)cc1` (stereo unspecified) gave a z-score of -0.446.
The result for `Cc1cccc(-n2c(C)n[nH]c2=S)c1` reads -0.139.
For the molecule `COc1ccc(OC)c(N(CC(=O)Nc2cccnc2)S(=O)(=O)c2ccccc2)c1`, the z-score is -0.398.
In the case of `O=C(C1CCCCN1S(=O)(=O)c1ccc(F)cc1)N1CCN(c2ccccc2F)CC1` (stereo unspecified), the z-score was -0.386.
The result for `CCC(=O)NC(=S)Nc1ccc(Cl)cn1` reads 0.168; that for `CC1CN(Cc2ccccn2)CCC1=O` (stereo unspecified), -0.215; that for `CCCCn1c(-c2ccoc2C)n[nH]c1=S`, 0.216.
For the molecule `O=C(NCCCCNC(=O)c1cccnc1)c1cccnc1`, the z-score is 8.98 (active).
The result for `Cc1ccc(N2C(=O)c3n[nH]c(C)c3C2c2ccccn2)cc1` (stereo unspecified) reads -0.326.
`O=C(Nc1nnc(-c2cccs2)o1)c1cccc(Oc2ccccc2)c1`: the z-score is 14 (active).
For `CCCCCNC1=CC(=O)CC(c2ccccc2)C1` (stereo unspecified), the z-score worked out at -0.123.
The result for `COc1cccc(C(=O)N2N=C(c3cccc(OC)c3)CC2(O)C(F)(F)F)c1` (stereo unspecified) reads 0.00352.
Consider `OCCCCNCc1ccc(OCc2ccccc2Cl)cc1`, for which the z-score was 2.17.
The result for `O=C(c1ccccc1)c1ccc(OCCCN2CCCC2)cc1` reads -0.0127; that for `Cn1c(SCC(=O)c2ccccc2F)nnc1C1CC1`, -0.74; that for `CCCn1c2c(c(O)c(C(=O)NCCCN(CC)CC)c1=O)CCCC2`, 0.585.
On to `O=C(NCc1ccccc1)/C(=N\O)c1ccccc1`, for which the z-score is 0.503.
The result for `O=C(Nc1ccc(SC(F)F)cc1)C12CCC(CC1)C2` reads 3.38 (active); that for `CCOC(=O)c1[nH]c(C)c(/C(O)=C2\C(=O)C(=O)N(CCCN(C)C)C2c2cccnc2)c1C` (stereo unspecified), -0.333.
As for `CCOC(=O)/C(=C/c1ccc(Cl)cc1)NC(=O)c1ccco1`, the z-score was -0.468.
The molecule `Cc1cccc(NC(=S)NNC(=O)c2ccccc2Br)c1` registered a z-score of 0.847.
The result for `COc1cc(/C=N/NC(=O)CC23CC4CC(CC(C4)C2)C3)cc(Br)c1OCC(=O)N(C)C` reads -0.225; that for `Cc1ccc(/C=C2/NC(=O)N(Cc3ccccc3)C2=O)s1`, -0.0544.
As for `COc1ccc2nc(SCc3cnc(C)nc3N)[nH]c2c1`, the z-score was 0.0366.
In the case of `CCOC(=O)c1ccc(NC(=S)NC(=O)c2nn(CC)cc2Br)cc1`, the z-score was 1.17.
The result for `O=C1NCCN1C(=O)c1ccccc1F` reads 0.555; that for `C=CCn1c(SCC(=O)Nc2sccc2C(N)=O)nc2ccccc2c1=O`, -0.59; that for `O=C(NC(=S)Nc1nc2c(s1)CSc1ccccc1-2)c1ccccc1`, 0.384.
With `O=C(NC1CCc2ccccc21)C1CCN(S(=O)(=O)c2ccc(Cl)cc2)CC1` (stereo unspecified), the z-score amounted to 2.31.
Regarding `O=C(Nc1ccc(OC(F)(F)F)cc1)c1n[nH]c(Cn2cncn2)n1`, the z-score turned out to be -0.0524.
As for `CCOc1ccc(NC(=O)CCNc2c(N3CCCC3)c(=O)c2=O)cc1`, the z-score is -0.437.
The result for `O=C(O)c1ccc(N2C(=O)c3cccc(Oc4ccc(Cl)cc4)c3C2=O)cc1` reads 0.79; that for `O=C(CN1C(=O)c2ccccc2C1=O)N1CCN(c2ccccn2)CC1`, -0.293.
The result for `CC1CN(C2CC(C)(C)NC(C)(C)C2)CCC1=O` (stereo unspecified) reads 3.98 (active); that for `CCN(CC)c1ccc2cc(C(C)=O)c(=O)oc2c1`, -2.23; that for `CCC1(c2ccc(Cl)cc2)NC(=S)N(c2ccccc2)N1` (stereo unspecified), 4.78 (active).
Regarding `COc1cccc(/C=C/C(=O)Oc2ccc(C(=O)c3ccc(F)cc3)cc2)c1`, the z-score is -2.23.
The result for `CCN1CCN(C(CNC(=O)c2ccc3c(c2)OCO3)c2cccnc2)CC1` (stereo unspecified) reads -0.319; that for `C=CCN(C(C)=O)C1CC(=O)N(c2ccc(OCCC)cc2)C1=O` (stereo unspecified), -0.00882; that for `CC(=O)c1nc(N2C(=O)CC(Cc3cccc(C)c3)C2=O)sc1C` (stereo unspecified), -0.395.
The result for `CCOC(=O)c1cc(OC(=O)c2cccnc2)n(-c2ccccc2)n1` reads -0.265.
With `C=CCn1c(N)c(C(=O)Nc2ccc(C)c(C)c2)c2nc3ccccc3nc21`, the z-score was 0.661.
Take `O=C(NC(NC(=S)Nc1ccccc1C(=O)O)C(Cl)(Cl)Cl)c1ccco1` (stereo unspecified): the z-score was -0.106.
Molecule `COc1ccc(OC)c(/C=N/NC(=O)CN2CCSCC2)c1` showed a z-score of 0.045.
The result for `O=C(O)[C@H]1CCCC[C@H]1C(=O)NCCc1ccccc1` reads 0.402; that for `CCN1CCN(C(=O)c2cc3sccc3n2CC(=O)c2ccccc2)CC1`, -0.119.
Regarding `Cc1ccccc1C(=O)Nc1nc(=S)ss1`, the z-score is 2.56.
The result for `CC(C)NCCCOc1ccc(C(C)(C)c2ccccc2)cc1` reads 0.192; that for `O=C(CCC(=O)OCC(=O)c1cccc([N+](=O)[O-])c1)Nc1ccccc1Cl`, 0.0825; that for `N#CCSCC(=O)Nc1ccc(Cl)cc1`, 0.285.
The molecule `O=c1c2ccccc2nc(N/N=C/c2ccc(O)cc2)n1O` returned a z-score of -0.0395.
The result for `Cc1ccc(Cn2c(=N)n(CC(O)COc3ccccc3)c3ccccc32)cc1` (stereo unspecified) reads 2.98; that for `Cc1cccc(NC2=NC(=S)N(c3ccc(C(=O)O)cc3)C23CCCCC3)c1`, -0.194.
The result for `O=C1CC(N2CCN(c3nc4ccccc4s3)CC2)C(=O)N1c1cccc(F)c1` (stereo unspecified) reads -0.276.
`O=C(NCC(=O)N(Cc1cccs1)C(C(=O)NC1CCCC1)c1ccco1)c1cccs1` (stereo unspecified) yielded a z-score of 0.741.
The molecule `COc1ccc(OC)c(NC(=O)C(=O)NNC(=O)c2cccs2)c1` returned a z-score of 1.69.
`Cc1nc2cc(C(=O)OCC(=O)Nc3ccc(C#N)cc3)ccc2n1-c1ccccc1` showed a z-score of -0.0383.
The molecule `COCC(=O)Nc1cc([N+](=O)[O-])ccc1C` returned a z-score of -0.258.
Take `CCNC(=S)Nc1scc(-c2ccccc2)c1C(=O)OCC`: the z-score was 6.92 (active).
The result for `COc1ccc(S(=O)(=O)N(C)CC(=O)NCc2ccco2)cc1` reads -0.29; that for `Cc1cc(OCC(=O)Nc2ccc(F)c(F)c2)nc(C(C)C)n1`, 0.156; that for `COc1ccc(OC)c(-c2oc3ccccc3c(=O)c2O)c1`, 0.149.
In the case of `CCCCSc1nc2ccccc2n1CC(=O)O`, the z-score is -0.412.
Take `O=C(O)c1cc(=O)c2cc(Cl)ccc2o1`: the z-score is -0.147.
The result for `CCOc1ccc(Cl)cc1CNCCNCC(C)O` (stereo unspecified) reads 2.17; that for `CCc1ccc(C(C(=O)NCc2ccc(OC)cc2)N(CCOC)C(=O)Cc2cccs2)cc1` (stereo unspecified), -0.37; that for `CN1CCC(C2(O)c3ccccc3CSc3sccc32)CC1` (stereo unspecified), 2.02.
The result for `Cc1ccc2c(CC(=O)NCc3ccc4c(c3)OCO4)coc2c1` reads 0.281; that for `COc1ccc(-c2nc(C#N)c(N3CCC(C(N)=O)CC3)o2)cc1`, -0.0894.
The molecule `COc1ccc(C(C(=O)NC2CCCCC2)N(CC2CCCO2)C(=O)C2COc3ccccc3O2)cc1OC` (stereo unspecified) gave a z-score of -0.167.
`O=C(c1cnn2c(C(F)(F)F)cc(-c3ccco3)nc12)N1CCc2ccccc2C1` showed a z-score of -1.04.
The result for `CC(C)(C)C(=O)Nc1ccccc1C(=O)OCC(=O)c1ccc2c(c1)OCCO2` reads -0.731.
Take `Cc1ccc(C)c(NC(=S)c2nc3ccccc3s2)c1`: the z-score was 8.98 (active).
`COc1ccc(OC)c(C(=O)COC(=O)C2CC3CCCC(C2)C3=O)c1` (stereo unspecified) came in with a z-score of 1.3.
The result for `CC(=O)NC(c1cccs1)c1cc([N+](=O)[O-])c2cccnc2c1O` (stereo unspecified) reads -1.44.
As to `CC(C)C(=O)NC(=S)Nc1nnn(C)n1`, the z-score is 0.169.
The result for `O=C(NC(=S)N1CCCc2ccccc21)c1ccc([N+](=O)[O-])cc1` reads 14.7 (active); that for `S=c1[nH]nc(-c2ccncc2)n1Cc1ccccc1`, 1.42; that for `CC(=O)O/N=C(/C)c1ncc(C(F)(F)F)cc1N1CCOCC1`, -0.337.
`COc1ccc2cc(Br)ccc2c1CC(=O)NC(C)(C)C` returned a z-score of -0.349.
The result for `Cc1ccc(C)c(NS(=O)(=O)c2cc(C(=O)NCc3ccco3)ccc2C)c1` reads -0.408; that for `COc1ccc(Nc2ccc(S(=O)(=O)N3CCCCC3)cc2[N+](=O)[O-])cc1OC`, 2.43.
The result for `C=CCn1c(SCC(=O)Nc2sccc2C(N)=O)nc2sc(CC)cc2c1=O` reads -1.15.
With `COc1ccccc1NC(=S)Nc1cccc2cnccc12`, the z-score stood at -0.138.
The result for `N#CC1(Cc2ccc(Cl)cc2)c2ccccc2C=CN1C(=O)c1ccccc1` (stereo unspecified) reads -0.14.
